PubChem BioAssay AID449762 (Southern Research Specialized Biocontainment Screening …, 2010)
Out of some 330,000 compounds screened, about 1,900 (0.58%) were called active. Inconclusive results (about 4%) are left out. The list is a sample of the results. Measured potencies and affinities stand elsewhere. Unmarked numbers belong to inactive results. Cut-off read from the data, not from the text of the source: inconclusive = inhibition above about 70% without an active follow-up result; inactive = below that.

test: M. tuberculosis growth inhibition, HTS (AID 449762);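 note: bacterial growth assessed after seven days of incubation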; conditions: M. tuberculosis H37Rv growth inhibition, 7H9 media; at 25 µM; hits give high values

Row | SMILES | inhibition [%]
1 | Cc1cc(C(=O)NNc2c(Cl)cccc2Cl)n(C(C)(C)C)n1 | -6.53
2 | COc1cccc(NC(=O)C2CCN(C(=O)[C@@H]3Cc4ccccc4CN3C(=O)OC(C)(C)C)CC2)c1 | 2.76
3 | Cc1cccc(/C=N/n2c(COc3ccccc3)n[nH]c2=S)c1 | 9.89
4 | COc1cccc(/C=N/n2c(COc3ccccc3)n[nH]c2=S)c1 | 0.11
5 | Cc1ccsc1/C=N/NC(=O)Cc1ccc([N+](=O)[O-])cc1 | 0.13
6 | COC(=O)C1=C(c2ccc(F)cc2OCc2ccccc2)C[C@@H]2CC[C@H]1N2C(=O)NCc1ccc(C)cc1 | 11.4
7 | Cc1nnc(SCC(=O)NC2CCCCC2)[nH]c1=O | -4.1
8 | Cc1cc(=O)[nH]c(SCC(=O)NC2CCCCCC2)n1 | 1.87
9 | COc1cc(C(=O)NNC(=O)c2cc(C)[nH]n2)cc(OC)c1OC | -0.74
10 | COc1ccc(NC(=O)CN(C)C(=O)COc2ccccc2Cc2ccccc2)cc1 | 10.9
11 | COC(=O)CCCC1=CC2=CC(=O)C(C)(OC(=O)c3cccs3)C(=O)C2=CN1Cc1ccccc1 (stereo not given) | -3.58
12 | Cc1[nH]c2ccccc2c1C(=O)C(=O)N1CCN(c2cccc(Cl)c2)CC1 | 13.6
13 | CC1(C)Cc2nc3sc4c(SCC(=O)O)ncnc4c3cc2CO1 | 0.43
14 | CCSc1ncnc2c1sc1nc3c(cc12)COC(C)(C)C3 | 3.08
15 | Cc1ccc(C)c(NC(=O)CN(C)C(=O)c2cccc(S(=O)(=O)N3CCN(Cc4ccccc4)CC3)c2)c1 | 4.09
16 | OCCCn1c(CCNc2nc(-c3ccc(Cl)cc3)cs2)nc2cc(C(F)(F)F)ccc21 | 29.6
17 | CN1CCN(/N=C/c2ccc(-c3ccccc3)cc2)CC1 | 4.56
18 | CN1CCN(/N=C/c2cccc(Cl)c2Cl)CC1 | 4.06
19 | COC(=O)c1ccc(CS(=O)(=O)c2ccc(C)cc2)o1 | 2.36
20 | Cc1ccc(NC(=O)CC2OC(=O)c3ccccc32)cc1S(=O)(=O)N1CCCCCC1 (stereo not given) | -3.23
21 | Cc1nn(CCc2nn[nH]n2)c2nc(-c3ccc(C4CCCCC4)cc3)cc(C(F)(F)F)c12 | 21.8
22 | Cc1nn(CCc2nn[nH]n2)c2nc(-c3ccccc3)cc(C(F)(F)F)c12 | 3.42
23 | CC(C)(C)c1ccc(C(=O)N2CCC(=O)N(C(COCc3ccccc3)Cc3ccccc3)CC2)cc1 (stereo not given) | -7.28

Row | SMILES | inhibition [%]
24 | C=CCNc1oc(-c2ccc(OCC)cc2)nc1C#N | 0.33
25 | Cc1ccc(S(=O)(=O)N2CCN(Cc3nc4ccccc4n3C)CC2)cc1 | -10.2
26 | CC(OC(=O)c1nc(Cl)ccc1Cl)C(=O)Nc1ccc2c(c1)OCCO2 (stereo not given) | 23.5
27 | Cc1ccc(OCCCCNC2CCCCC2)c(C)c1 | 0.93
28 | Cc1ccc(OCCCCN2CCCCC2)c(C)c1 | 0.08
29 | O=C(COC(=O)C1=Cc2ccccc2OC1)NCc1ccccc1 | -0.53
30 | Cc1ccc2c(c1)N(CC(=O)OC(CC(C)C)C(=O)NC1CCCC1)C(=O)CO2 (stereo not given) | 0.6
31 | Cc1nc(-c2ccccc2)sc1C1(C)CC(c2ccc(OC(F)(F)F)cc2)=NO1 (stereo not given) | 1.65
32 | Cc1nc(NC(=O)c2ccccc2)sc1C1(C)CC(c2ccccc2F)=NO1 (stereo not given) | -0.28
33 | CN1C(=O)C(O)(CC(=O)c2cccnc2)c2ccccc21 (stereo not given) | -2.52
34 | CCC1CN(C(=O)N2CCC(C(=O)NCc3ccc(C)o3)CC2)c2cc(C)ccc2O1 (stereo not given) | -5.76
35 | Cc1ccnc(N/C=C(/NC(=O)c2ccccc2)C(=O)NN)n1 | 2.37
36 | COc1ccc(-n2c(C)cc(C(=O)COC(=O)Cn3cnc4ccccc43)c2C)cc1 | 5.9
37 | COc1ccccc1C1=NOC(COC(=O)c2ccc(Br)cc2)C1 (stereo not given) | 66.3
38 | COc1ccc(C(=O)OCC2CC(c3ccccc3)=NO2)cc1OC (stereo not given) | 2.23
39 | COC(C[C@H]1O[C@H]1C(=O)[C@@H](C)OCc1ccccc1)OC | -3.98
40 | Cc1ccc(NC(=O)/C(C#N)=N/Nc2ccc(C(=O)O)cc2)c(C)c1 | -9.1
41 | CCOC(=O)C1CCN(Cc2coc3c(Cl)cc(Cl)cc3c2=O)CC1 | 10.8
42 | COc1ccc(F)cc1S(=O)(=O)NCc1ccccc1 | -3.97
43 | CCN(c1ccc(OC)cc1)S(=O)(=O)c1ccc2c(c1)CCN2C(=O)CCC(=O)O | -2.77
44 | c1ccc2c(c1)CCc1ccccc1C2=C1CCNCC1 | -0.99
45 | CCOC(=O)N1CCC(=C2c3ccc(Cl)cc3CCc3cccnc32)CC1 | 2.73
46 | CC(C)(C)NC(=O)C(c1ccco1)N(C(=O)Cn1nnc(-c2ccc(F)cc2)n1)c1cccc(F)c1 (stereo not given) | 5.34

Row | SMILES | inhibition [%]
47 | Cc1cc(N2CCN(Cc3nc(-c4ccc(Cl)cc4)oc3C)CC2)cc(C)n1 | 15.9
48 | Cc1cc(N2CCN(Cc3nc(-c4ccc(F)cc4)oc3C)CC2)cc(C)n1 | 9.44
49 | O=c1cnnc(SCCc2ccccc2)[nH]1 | -11.7
50 | COc1ccc(-c2nnc3ccc(SC)nn23)cc1 | 12.5
51 | O=C(O)Cn1ccc2ccccc21 | -3.21
52 | CC(C)Cn1c(CN2CCN(C)C(CCO)C2)nc2ccccc21 (stereo not given) | -7.61
53 | O=C(CN1CCN(c2ncccn2)CC1)N1CCCc2c1c(=O)oc1ccc(O)cc21 | 6.59
54 | CC(=O)Oc1ccc2oc(=O)c3c(c2c1)CCCN3C(=O)CN1CCN(c2ncccn2)CC1 | -4.05
55 | O=C(NCCNC(=O)c1ccc(Cl)cc1Cl)c1ccccn1 | 0.45
56 | CCCc1cc(=O)[nH]c(SCC(=O)N2c3ccccc3NC(=O)C2(C)C)n1 | 3.32
57 | CC1=C(C(=O)N2CCOCC2)C(c2cc(C)cs2)NC(=O)N1 (stereo not given) | 2.64
58 | Cc1ccc(F)cc1NC(=O)COC(=O)c1ccc2ncsc2c1 | -5.07
59 | c1ccc(C[C@H]2CN=C(Nc3ccccc3)N2CCCC2CCCCC2)cc1 | 22.3
60 | c1ccc(C[C@H]2CN=C(Nc3ccccc3)N2CCC2CCCC2)cc1 | 30
61 | O=C(O)C(Cc1c[nH]c2ccccc12)NS(=O)(=O)c1cccc(Cl)c1Cl (stereo not given) | -3.04
62 | COc1ccc(NC(=O)CN(C)CC(=O)Nc2sc3c(c2C#N)CCC3)cc1 | -8.9
63 | Cc1ccc(NC(=O)CN(C)CC(=O)Nc2sc3c(c2C(N)=O)CCC3)cc1 | 66.6
64 | CC(=O)OC(c1nc2ccccc2c(=O)n1C1CC2(OC1=O)c1ccccc1N1C(=O)C(C)(C)N(O)C12)C(C)C (stereo not given) | -6.29
65 | Cc1ccc(N2C(=O)NC(=O)/C(=C\C=C\c3ccco3)C2=O)cc1 | -4.11
66 | Cc1ccc(N2C(=O)NC(=O)/C(=C/C=C/c3ccco3)C2=O)cc1 | 53.8
67 | Cc1cc(NC(=O)CSCC(=O)N(C)Cc2ccc(F)cc2)no1 | -22.2
68 | Cc1ccc(-c2csc3ncnc(Nc4ccc(C(=O)O)cc4)c23)cc1 | 6.21
69 | Fc1ccc(-c2csc3ncnc(Nc4ccc(N5CCOCC5)cc4)c23)cc1 | 28.8

Row | SMILES | inhibition [%]
70 | O=C1c2cccc3c([N+](=O)[O-])c(O)cc(c23)C(=O)N1Nc1ccccc1 | -8.23
71 | O=C(Nc1ccccc1)NC1CCCCC1 | 7.91
72 | CCC(=O)N1c2ccc(S(=O)(=O)NCc3ccccc3)cc2CC1C (stereo not given) | 3.62
73 | COc1ccc(-c2cc(-c3ccccc3)nc(NN)n2)cc1OC | 2.81
74 | COc1nc(-c2ccccc2)cc(-c2ccccc2)n1 | 11.4
75 | CC(C)Cn1c(SCC(=O)N2CCc3ccccc3C2)nc2cc(Cl)ccc2c1=O | -3.67
76 | CCCCN(CC)CCNC(=O)c1cn(C)c(=O)c2c1c1ccccc1n2C | -0.73
77 | Cc1cc(C)n2nc(CCc3ccccc3)nc2n1 | 0.58
78 | CCCCC(=O)NNC(=S)NC(=O)c1cccc([N+](=O)[O-])c1 | 29
79 | CCCCCCCC(=O)NNC(=O)c1ccc([N+](=O)[O-])cc1 | 3.14
80 | COc1ccc2oc(=O)c(C(=O)NCc3ccc(C)cc3)cc2c1 | -2.24
81 | COc1cc2c(cc1OC)C1=C(C#N)CCC(=O)N1CC2 | 7.82
82 | Cc1cc(C)n(-c2nc(Nc3ccccc3)nc(-n3nc(C)cc3C)n2)n1 | 15.3
83 | CNc1nc(C)nc(-n2nc(C)cc2C)n1 | -0.69
84 | Cc1cccc(NC(=O)COC(=O)Cc2cccs2)c1C | 4.38
85 | Cc1ccc(C)c(N2CN(CCC3=CCCCC3)CNC2=S)c1 | -4.98
86 | C[C@@H]1O[C@@H](O[C@H]2[C@H](Oc3cc(O)c4c(c3)O[C@H](c3ccc(O)cc3)CC4=O)O[C@H](CO)[C@@H](O)[C@@H]2O)[C@H](O)[C@H](O)[C@H]1O | -0.33
87 | C[C@@H]1O[C@@H](O[C@H]2[C@H](Oc3cc(O)c4c(c3)OC(c3ccc(O)cc3)CC4=O)O[C@H](CO)[C@@H](O)[C@@H]2O)[C@H](O)[C@H](O)[C@H]1O (stereo not given in full) | -2.06
88 | CCCCc1nc2cc(C(=O)N3CCCCC3CCNC(C)=O)ccc2o1 (stereo not given) | 7.94
89 | CCC(CC)c1nnc(NC(=O)c2cc([N+](=O)[O-])ccc2N2CCOCC2)s1 | 5.48
90 | CCN1CCN(C(=S)NC(=O)/C=C/c2cccs2)CC1 | -0.91
